# The panel holds about 83,000 compounds, 20% with a hit somewhere; the sample as a whole holds those more often.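 Percent growth is the endpoint: 0 to 100 indicates growth inhibition (40 means 60% inhibition), 0 means no net growth, and negative values indicate cell death.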 A number with no mark means an inactive call. Activity calls are given as the source filed them. The calls were made as follows: active = growth percent below 10; inactive = the rest.
# What was measured:
# Experiment in all cases: NCI-60 one-dose screen, 48 h (100 = growth as untreated, 0 = no growth, -100 = all killed)
# Conditions in all cases: 10 µM
# NCI-H23 lung = tested on: NCI-H23 lung
# NCI-H226 lung = tested on: NCI-H226 lung
# NCI-H322M lung = tested on: NCI-H322M lung
# HOP-62 NSCLC = tested on: HOP-62 NSCLC
# NCI-H460 lung = tested on: NCI-H460 lung
# HOP-92 NSCLC = tested on: HOP-92 NSCLC
# NCI-H522 lung = tested on: NCI-H522 lung
# A549/ATCC NSCLC = tested on: A549/ATCC NSCLC
# 786-0 renal = tested on: 786-0 renal
# COLO 205 colon = tested on: COLO 205 colon
# DU-145 prostate = tested on: DU-145 prostate
# K-562 leukemia = tested on: K-562 leukemia
# MALME-3M melanoma = tested on: MALME-3M melanoma
# MDA-MB-231 breast = tested on: MDA-MB-231 breast
# RXF 393 renal = tested on: RXF 393 renal
# SF-268 CNS = tested on: SF-268 CNS
# SF-295 CNS = tested on: SF-295 CNS
# SF-539 CNS = tested on: SF-539 CNS
# UACC-257 melanoma = tested on: UACC-257 melanoma
# M14 melanoma = tested on: M14 melanoma
Compound,growth (NCI-H23 lung),growth (NCI-H226 lung) [%],growth (NCI-H322M lung),growth (HOP-62 NSCLC),growth (NCI-H460 lung),growth (HOP-92 NSCLC),growth (NCI-H522 lung),growth (A549/ATCC NSCLC),growth (786-0 renal),growth (COLO 205 colon),growth (DU-145 prostate),growth (K-562 leukemia),growth (MALME-3M melanoma),growth (MDA-MB-231 breast),growth (RXF 393 renal),growth (SF-268 CNS),growth (SF-295 CNS),growth (SF-539 CNS),growth (UACC-257 melanoma),growth (M14 melanoma)
COc1ccc(C2C=C(c3ccc(OC)c(OC)c3)N=C3SC=CN32)c(Br)c1 (stereo not given),89.3%,70.7,87.5%,103%,87.5%,77.5%,60.8%,82.3%,92.3%,94.8%,82.7%,8.77% (active),88.7%,78%,98.5%,90.4%,74.9%,87.1%,97.3%,55.9%
Cc1cc(C)c(/C=C2\C(=O)Nc3ccc(NC(=O)CCCCCCC(=O)NO)cc32)[nH]1,52.4%,65.6,31.3%,34%,77.4%,-30.4% (active),-10.6% (active),82%,72%,3.61% (active),19.3%,22.7%,18.7%,12%,19.1%,22.8%,30%,15%,0.0206% (active),18.4%
COc1cc(-c2nc3ccc(C)cc3[nH]2)ccc1OCC(=O)N=Nc1c(O)[nH]c2ccccc12,-17.5% (active),112,-33.9% (active),-49.4% (active),-70.5% (active),-12.7% (active),-63.5% (active),8.54% (active),-93.5% (active),-37.8% (active),2.84% (active),-62.9% (active),-68.8% (active),-81.2% (active),-9.89% (active),-35.6% (active),-52.8% (active),-88.5% (active),13.8%,-72.8% (active)
CCCCCCN=C(N)CCCCCCCCCCC(N)=NCCCCCC,27.8%,51.6,62.4%,18.5%,13.4%,8.01% (active),23.9%,33.7%,37%,-9.55% (active),58.5%,13.5%,44.9%,32.1%,35.8%,28.8%,41%,29.3%,79.8%,23.2%
CCCn1c(=O)c2c(nc(-c3cccc(OCCCCl)c3)n2C)n(CCC)c1=O,59.1%,16.5,41%,-18.3% (active),24.4%,-1.14% (active),83.2%,28.3%,23.9%,65.8%,61.3%,92.6%,62.2%,36.2%,37%,59.9%,15.3%,63%,82.1%,68.6%
CC(=O)[C@H]1CC[C@H]2[C@@H]3CC[C@@H]4CC=C(C=O)C[C@]4(C)[C@H]3CC[C@]12C,92.7%,99.4,97.6%,122%,103%,68.1%,82.5%,92.4%,93.2%,105%,98.7%,81.9%,96.2%,94.3%,112%,92.4%,93.2%,92.4%,96.2%,89.2%
O=S(=O)(NCCO)c1ccc(OCCOc2ccc(S(=O)(=O)NCCO)cc2)cc1,96.6%,91.3,90.4%,90.7%,111%,81.1%,91.7%,95%,96.9%,104%,107%,106%,87%,89.6%,102%,102%,98.1%,94.4%,95%,102%
C#CCn1c(-c2cccc(OCCCCl)c2)nc2c1c(=O)n(C)c(=O)n2C,79.5%,62.5,92.1%,81.4%,93.5%,49.9%,52%,92%,86.5%,96.8%,65.5%,12.7%,84.4%,75.2%,104%,67.1%,87.3%,86%,104%,52.8%

# Reference: PubChem BioAssay (NCI)
